Compound activity from PubChem.
CYP2C9 act – CYP2C9 (human) activation; P11712; recombinant CYP2C9, luciferin-H conversion, luminescence; stronger effect = higher value; factor 1 = untreated enzyme, 0 = blocked; activation factor at 5 µM; hit rate 1.4% among 96,000; AID 1024;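 active = activation factor of 2 or more for CYP2C9 at a 5 µM dose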;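 also: 0 = sulfaphenazole-blocked wells and 1 = vehicle-only wells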
Target sequence (P11712 whole entry, looked up): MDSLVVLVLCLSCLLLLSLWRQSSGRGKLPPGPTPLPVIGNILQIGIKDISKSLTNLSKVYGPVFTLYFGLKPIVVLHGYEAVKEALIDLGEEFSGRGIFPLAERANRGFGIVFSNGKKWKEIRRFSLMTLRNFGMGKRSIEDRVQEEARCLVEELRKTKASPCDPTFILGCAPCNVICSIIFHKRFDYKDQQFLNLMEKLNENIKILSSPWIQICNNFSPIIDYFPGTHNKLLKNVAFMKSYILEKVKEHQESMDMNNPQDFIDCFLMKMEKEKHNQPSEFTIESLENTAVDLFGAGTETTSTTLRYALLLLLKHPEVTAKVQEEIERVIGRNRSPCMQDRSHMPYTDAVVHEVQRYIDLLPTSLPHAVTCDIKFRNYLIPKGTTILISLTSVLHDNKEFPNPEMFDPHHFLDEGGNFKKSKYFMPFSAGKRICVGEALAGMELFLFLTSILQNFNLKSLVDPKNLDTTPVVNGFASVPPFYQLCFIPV
Measles CPE – protection of cells from measles virus; Measles virus-infected cells, CPE protection, absorbance; protection (pct of control), % at 4 µM; hit rate 1.5% among 140,000; AID 841; in the data active = protection mostly above about 24%, no sharp cut-off; inactive = mostly below about 26%
CYP2C9 inhib – human CYP2C9 inhibition; AID 777; inhibition, % at 5 µM; CYP2C9 Supersomes, luciferin-H conversion, luminescence; hit rate 20% among 96,000;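 active = blocking of liver enzyme CYP2C9 beyond about 50% at 5 µM, limit read from the data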
CYP2C19 act – increases human CYP2C19 enzyme activity. P33261. recombinant CYP2C19, luciferin-H EGE luminescence; stronger effect = higher value; 0 = fully inhibited enzyme, 1 = untreated enzyme. activation factor at 5 µM. 96,000 tested, under 10 active;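 active = activation factor of at least 2 at 5 µM in the primary screen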;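 also: 0 = wells with 2.5 mM tranylcypromine and 1 = vehicle-only wells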
CYP2C19 inhib – blocks human cytochrome P450 2C19; P33261; CYP2C19 Supersomes, luciferin-H EGE luminescence, 30 min; inhibition, % at 5 µM; hit rate 21% among 96,000;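 active = CYP2C19 inhibition above a set limit at 5 µM in the primary screen, cut at about 50% in these data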;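 also: plate controls were negative control wells for no effect and 2.5 mM tranylcypromine positive control for full effect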
Active calls of the source: *; . = no result shown. An excerpt weighted towards active compounds, which were near 22% of everything screened.

SMILES | CYP2C9 act | Measles CPE | CYP2C9 inhib | CYP2C19 act | CYP2C19 inhib
C=CCC(C)(NCc1ccccc1)c1ccco1 (centres undefined) | 0.8 | 15 | 22 | 0.6 | 35
CCOC(=O)c1c(C)c(C(=O)N2CCN(c3cccc(Cl)c3)CC2)c(C)n1C | 0.3 | 7 | 74* | 0.3 | 67*
CC12CC(c3ccccc3O1)C(C(=O)NCc1ccccc1)C(=O)N2 (centres undefined) | 0.8 | 2 | 21 | 0.4 | 60*
CC1(C)Oc2ccc(C(=O)N3CCc4ccccc43)cc2N(CC(=O)N2CCCC2)C1=O | 0.7 | 4 | 34 | 0.8 | 23
O=S(=O)(c1cnc[nH]1)N1CCc2ccccc21 | 0 | 4 | 100* | 0 | 98*
COc1cc(C(=O)NCCC(C)C)c([N+](=O)[O-])cc1OC | 1.1 | 5 | -14 | 1 | 0
Cc1snc(S(=O)(=O)Cc2c(Cl)cccc2Cl)c1C#N | 0.7 | 17 | 29 | 0.3 | 67*
N#Cc1nc(-c2ccc(OCc3ccccc3)cc2)oc1NCc1ccco1 | 0.7 | 5 | 32 | 0.7 | 30
N#CC1(c2ccc(NC(=O)c3ccccc3F)cc2)CCCC1 | . | 17 | . | . | .
CCc1ccc2c(c1)cc(CN(C(=S)Nc1ccc(Cl)cc1)C1CC1)c1nnnn12 | 0.2 | 2 | 78* | 0.9 | 8
Cc1ccccc1OCc1nnc(SCC(=O)N2CCc3ccccc32)n1C | . | 5 | . | . | .
C=CCn1c(SCc2ccc3nonc3c2)nnc1-c1cccs1 | 0.2 | 2 | 76* | 0 | 99*
C(=N\n1cncn1)/c1ccc(N2CCOCC2)cc1 | 0.6 | 14 | 39 | 0.4 | 63*
Cc1nc2cc(-c3ccc(Cl)cc3)nn2c(C)c1CCC(=O)NCc1ccco1 | 0.8 | 7 | 20 | 0.2 | 79*
O=C(c1ccc2ccccc2c1)N1CCN(c2ccc([N+](=O)[O-])c(N3CCOCC3)c2)CC1 | 0.3 | 4 | 65* | 0.5 | 46
CCCCC1=C([O-])C2N=CC=CC2=[N+](c2ccccn2)C1=O (centres undefined) | . | 13 | . | . | .
CC(C)C(=O)N(Cc1ccc2c(c1)OCO2)Cc1ccccn1 | 0.8 | 18 | 16 | 0.2 | 76*
O=C(CNC1CCCCCC1)Nc1ccccc1N1CCCCC1 | 0.8 | 5 | 24 | 0.4 | 57*
COC(=O)Nc1sc(C)nc1-c1ccccc1 | 1.1 | . | -7 | 1 | 0
COCCOC(=O)C1=C(C)NC2=C(C(=O)CCC2)C1c1ccc2c(c1)OCO2 (centres undefined) | 0 | 35 | 96* | 0.2 | 84*
CCOc1ccc(C(=O)Nc2ccccc2N2CCCC2)cc1 | 1.1 | 3 | -9 | 0.9 | 10
Cc1ccc(Cn2ccc(NC(=O)c3cc4nc5c(c(C(F)(F)F)n4n3)CCc3ccccc3-5)n2)cc1 | 0.3 | 20 | 71* | 0.7 | 27
Cn1c(-c2ccccc2)cc(=O)c2ccccc21 | 1 | 22 | 3 | 0.8 | 23
CCOc1nc(NC(=O)NC(=O)c2ccccc2)nc(-c2ccccc2)n1 | . | 9 | . | . | .
COc1ccccc1NC(=O)CN1CCN(Cc2ccccc2)CC1 | 0.6 | 26 | 36 | 0.3 | 72*
SMILES | CYP2C9 act | Measles CPE | CYP2C9 inhib | CYP2C19 act | CYP2C19 inhib
Nn1c(SCC(=O)N2CCCCCC2)nnc1-c1ccncc1 | 0.8 | 8 | 23 | 0.7 | 31
NNC(=O)CN1C(=O)Nc2ccc(Br)cc2C1c1ccccc1 (centres undefined) | . | 9 | . | . | .
COC(=O)C(CC(C)C)NC(=O)C(N)Cc1ccccc1 (centres undefined) | 1.1 | 2 | -8 | 1.1 | -5
CCCCN(CCCC)C(=O)c1ccccc1NC(=O)CN1C(=O)c2ccccc2C1=O | 0.1 | 5 | 93* | 0.1 | 92*
Cc1cn(C(=O)C(C)N2C(=O)c3ccccc3C2=O)c(C)n1 (centres undefined) | 0.8 | 9 | 25 | 0.5 | 50*
COCCSc1ccccc1C(=O)NCc1ccc2c(c1)OCO2 | 0.8 | 26 | 24 | 0.5 | 48
CSC(=Nc1cccc(C)c1)NC#N | . | 24 | . | . | .
Cc1ccc(C(=O)Nc2cccc(C(=O)O)c2)cc1S(=O)(=O)N1CCCCC1 | 0.4 | 18 | 57* | 0.5 | 47
COc1ccc(OC)c(S(=O)(=O)N2CCC(C(=O)NCC3CCCO3)CC2)c1 (centres undefined) | 1.6 | . | -61 | 1.1 | -10
CCOC(=O)c1sc(NC(=O)C(CC)OC(=O)C(CC(C)C)NC(=O)c2ccccc2)nc1C (centres undefined) | 0.8 | 18 | 22 | 0.5 | 55*
COC(=O)c1ccccc1NC(=O)C1CC(=O)N(c2ccccc2)C1 (centres undefined) | 0.9 | 1 | 8 | 0.8 | 19
COC(=O)[C@H]1CCCN1C(=O)Nc1cccc(Oc2c(F)c(F)c(F)c(F)c2F)c1 | . | 9 | . | . | .
CC(c1ccccc1)N(NC(=O)C(O)(c1ccccc1)c1ccccc1)C(=O)c1ccccc1 (centres undefined) | . | 8 | . | . | .
COC(=O)c1cn(C(=O)OC)c2ccccc12 | 1.1 | 49* | -9 | 0.5 | 45
CCN(CC)S(=O)(=O)c1ccc(OC)c(NC(=S)Nc2cccc(C)c2C)c1 | . | 45* | . | . | .
CN1CCN(C(=O)N2CCNC2=O)CC1 | 1.3 | 2 | -33 | 1.2 | -23
CCc1n[nH]c(=S)n1/N=C/c1ccc2c(c1)OCO2 | 0.9 | 42* | 5 | 1 | 0
CCOC(=O)N1CCC(Nc2ncnc3c2cnn3-c2ccc(Cl)cc2)CC1 | 0.9 | 12 | 6 | 0.9 | 11
CCCn1c(-c2cccs2)nc2nc3ccccc3nc21 | 0.5 | 3 | 47 | 0.9 | 14
CCc1c(C)sc(NC(=O)c2ccco2)c1C(=O)N1CCCCC1 | 0.9 | 38* | 7 | 1 | 2
Cc1cc2n(n1)C(c1sccc1C)Nc1ccccc1-2 (centres undefined) | 0.4 | 4 | 56* | 0.3 | 66*
O=c1/c(=C\c2ccc(O)cc2)sc2n1C(c1ccccc1)C(c1ccccc1)=NN=2 (centres undefined) | 0.4 | 21 | 56* | 0.8 | 24
COC(=O)c1c(NC(=O)CSc2nnc(-c3ccco3)n2Cc2ccccc2)sc(C)c1C | 0.4 | 6 | 62* | 0.8 | 18
CCOC(=O)c1cc(-c2ccc(/C=C3/C(=O)NC(=O)C(C#N)=C3C)o2)ccc1Cl | 0.3 | 23 | 71* | 0.8 | 19
CCN(CC)C(=O)CSc1nnc(CCNC(=O)OC(C)(C)C)o1 | 1 | 6 | -4 | 0.7 | 28
SMILES | CYP2C9 act | Measles CPE | CYP2C9 inhib | CYP2C19 act | CYP2C19 inhib
Cc1ccc(S(=O)(=O)Nc2cccc(C(=O)Nc3cc(C)ccn3)c2)cc1 | 0.7 | 10 | 31 | 0.7 | 28
Cc1ccc(S(=O)(=O)N(CC(=O)Nc2ccccc2C(=O)O)c2cccc(Cl)c2C)cc1 | . | 14 | . | . | .
CCN(CC(=O)Nc1cccc(Br)c1)Cc1nc2ccccc2c(=O)[nH]1 | 0.3 | 13 | 65* | 0.3 | 72*
Oc1ccc(-c2nc3ccccn3c2NCc2ccc3c(c2)OCO3)cc1 | 1 | 10 | -4 | 0.3 | 68*
CCCCNC(=O)c1c(O)c2cccc3c2n(c1=O)CCC3 | 1.1 | 12 | -15 | 1.1 | -5
COC(=O)c1ccc(CSc2nc(C(F)(F)F)c3c(c2C#N)CCC3)o1 | 0.9 | 14 | 6 | 0.2 | 78*
O=C(NC(Cc1ccccc1)C(=O)OCC(=O)N1CCc2ccccc21)c1ccco1 (centres undefined) | 0.7 | 0 | 34 | 0.9 | 6
